SMN2 splice up: increases expression of the SMN2 splice variant. HEK293 SMN2-luciferase splicing reporter, luminescence, 30-36 h. 2.8% of 210,000 active. Potency, µM (top dose mostly 46.1 µM), without a hit: top-dose activity change, positive = activation, most hits filed as activators; note: % of control where 0% means no effect; nearly all actives have a fitted effect of over 55% in size
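qHTS luciferase splicing reporter: luminescence rises when SMN2 exon 7 is included in transfected HEK293 cells. Compound exposure lasted 30-36 h at 37C, with 4.5 mM final sodium butyrate as control, followed by a ONE-Glo read.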
Rab9 prom act: activators of Rab9 promoter; Huh7 Rab9 promoter-luciferase reporter, luminescence, 24 h; Potency, µM (top dose mostly 9.22 µM), inactives show at the top dose activation, negative = inhibition, actives largely listed as activators; 2.8% of 320,000 active; AID 485297; note: % of control where 0% means no effect; nearly all actives have a fitted effect of over 60% in size
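Steps: seed 1500 Huh7 Rab9-luc cells per well, rest 2 h at 37 °C; add compound in DMSO; incubate 24 h; add luciferase reagent, 10 min ambient; read luminescence.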
ELG1 repair inh: ELG1-dependent DNA repair inhibition. HEK293T ELG1-luciferase reporter, luminescence, 16 h; DNA damage induced by 5-fluorouridine. Potency, µM (series often up to 46.1 µM), inactives show top-dose activity change, negative = inhibition, actives largely listed as inhibitors. 2.3% of 330,000 active. AID 504467; note: % is set by controls: 0 for no effect and ±100 for the full control effect; nearly all actives have a fitted effect of over 55% in size
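5-Fluorouridine DNA damage + compound/DMSO, 2,000 cells/well, 16 h, 37 °C/5% CO2. ONE-Glo, 30 min RT, luminescence. Readout = decrease in reporter signal.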
FLuc modulator: counter-screen for miR-21 project: firefly luciferase inhibitors or activators. 6.9% of 360,000 active. Potency, µM (doses to about 57.5 µM), without a hit: at the top dose activity change, negative = inhibition, usual class: inhibitors. AID 588342. purified FLuc, Km substrates, luminescence inhibition. P08659;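 note: plate controls were vehicle for no effect and reference inhibitor for full effect; nearly all actives have a fitted effect of over 55% in size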
Target sequence (P08659 whole entry, looked up): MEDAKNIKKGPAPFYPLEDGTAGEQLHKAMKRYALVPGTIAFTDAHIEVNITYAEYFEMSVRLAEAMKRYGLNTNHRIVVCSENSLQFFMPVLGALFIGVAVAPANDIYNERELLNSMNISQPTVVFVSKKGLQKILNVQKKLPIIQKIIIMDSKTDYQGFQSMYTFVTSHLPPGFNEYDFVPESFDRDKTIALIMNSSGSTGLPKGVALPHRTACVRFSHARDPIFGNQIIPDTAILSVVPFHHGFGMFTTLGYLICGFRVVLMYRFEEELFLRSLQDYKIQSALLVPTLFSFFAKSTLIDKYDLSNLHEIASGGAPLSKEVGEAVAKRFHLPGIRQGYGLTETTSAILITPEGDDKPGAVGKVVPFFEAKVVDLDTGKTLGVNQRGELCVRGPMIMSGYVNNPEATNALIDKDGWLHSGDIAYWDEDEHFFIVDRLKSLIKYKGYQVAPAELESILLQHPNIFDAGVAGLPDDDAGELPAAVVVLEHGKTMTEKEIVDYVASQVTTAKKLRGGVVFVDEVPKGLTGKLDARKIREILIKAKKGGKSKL
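Biochemical qHTS of compounds, final roughly 60 µM downward over six points, against 10 nM purified firefly luciferase using Km concentrations of substrates (10 uM D-luciferin, 10 uM ATP) in Tris acetate pH 7.5 buffer; luminescence output.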
NPC1 promoter act: activators of NPC1 promoter | Huh7 NPC1 promoter luciferase reporter, 24 h | Potency, µM (doses to about 9.22 µM), for the others: at the top dose activation, usual class: activators | 2.4% of 320,000 active; note: % of control where 0% means no effect; nearly all actives have a fitted effect of over 60% in size
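NPC1 promoter–luciferase Huh7 cells; 24 h compound; luminescence.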
ELG1 genotoxic: genotoxicity induction in ELG1-luciferase HEK293T cells. AID 504466. Potency, µM (titrated, usually from 46 µM), for inactives: at the top dose activity change, positive = activation, most hits filed as activators. 1.3% of 330,000 active. HEK293T ELG1-luciferase reporter, luminescence, 16 h; note: % of control where 0% means no effect; nearly all actives have a fitted effect of over 60% in size
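16 hr compound incubation (37 °C, 5% CO2) of HEK293T cells carrying luciferase-tagged ELG1; luciferase then measured by ONE-Glo luminescence after 30 min at RT.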
Active calls of the source: *; ? = inconclusive; / = not tested or not shown; [ ] = dose if it differs, or a comment. A selection: hits, their analogues and other compounds. The true share with any hit is near 9.3%. Calls come from the whole dose curve; as a rule, active = well fitted curve in the direction sought with a large enough effect; inconclusive = small, poorly fitted or top-dose-only effect, or another doubt; inactive = no such curve, though single readings can be large; an effect the other way counts as inactive or inconclusive. Potency is the fitted concentration of half-maximal effect.

SMILES	SMN2 splice up	Rab9 prom act	ELG1 repair inh	FLuc modulator	NPC1 promoter act	ELG1 genotoxic
COc1ccc(Cl)cc1NC(=O)CN(C)CC(=O)Nc1cc(OC)c(OC)c(OC)c1	/	-16%	18µM*	-1%	-31%	-9%
COc1ccc(NC(=O)c2ccco2)cc1S(=O)(=O)N1CCCCC1	/	0%	0%	-1%	0%	1%
Cc1ccc2oc(=O)n(CCNC(=O)Nc3ccc(Cl)cc3)c2c1	-9%	/	/	-2%	/	/
CCOC(=O)C1CCCN(C2=NC(=O)/C(=C/c3ccc(N(C)C)cc3)S2)C1 (stereo unspecified)	/	5%	7%	12µM*	26%	6%
Cc1ccc(-n2sc3ccccc3c2=O)cc1S(=O)(=O)N1CCCCC1	-17%	8%	-3%	19µM*	1%	-8%
Nc1nc(SCc2ccccc2Cl)[nH]c(=O)c1-c1ccccc1	-4%	-6%	12%	-1%	0%	-3%
CC(=O)c1csc(-c2ccccc2)n1	0%	12%	?	?	-1%	10%
COc1ccccc1NS(=O)(=O)c1cc(NC(=O)c2cnccn2)ccc1N1CCOCC1	/	2%	?	0%	-3%	0%
O=C(CN1CCN(Cc2cccc(Cl)c2)C1=O)NCc1ccc(F)cc1	/	/	/	2%	/	/
O=C(Nc1ccc2c(c1)OCO2)Nc1ccc(F)cc1F	/	1.4µM*	?	6µM*	1.4µM*	?
O=C(c1cc(C(F)(F)F)cc(C(F)(F)F)c1)N1CCC2(CCN(Cc3ccncc3)CC2)CC1	-43%	/	/	/	/	/
COc1ccc(/C=C/C(=O)Nc2ccc(-n3nncc3-c3ccccc3)cc2)cc1OC	1%	0%	15µM*	5%	-7%	-9%
CCCN(CCC)C(=O)c1c[nH]c2ccc(S(=O)(=O)Nc3cc(C)cc(C)c3)cc2c1=O	0%	/	/	?	/	/
O=C(CSCc1ccccc1Br)N/N=C/c1ccc2c(c1)OCO2	-16%	1%	-25%	?	-3%	-3%
Cc1cccc(OCC(=O)O/N=C(\N)Cc2cccs2)c1	-20%	0%	-6%	-20%	7%	-1%
CC1CCCN(c2ncnc3c2cnn3-c2ccccc2)C1 (stereo unspecified)	/	0.14µM*	?	0.19µM*	0.35µM*	?
CN1C=C/C(=C\c2cc[n+](C)c3ccccc23)c2ccccc21	-82%	-32%	?	17µM*	-39%	12%
CC(C)Oc1ccc(C(CC(=O)NCc2ccco2)c2ccccc2)cc1 (stereo unspecified)	15%	-5%	?	8%	2%	-2%
Cc1ccc(OCCSc2nc(N)cc(N)n2)cc1	/	1.8µM*	?	24µM*	3.2µM*	?
Cc1ccccc1S(=O)(=O)O[C@@H]1NS(=O)(=O)c2ccccc21	-11%[9.22 µM]	/	/	/	/	/
CCc1cc2cc(C(=O)Nc3ccc(F)cc3)sc2s1	36%	2.5µM*	?	?	?	13%
O=C(c1ccccc1)c1ccc2c(c1)OCCCO2	/	1.4µM*	?	8.5µM*	1.8µM*	?
O=S(=O)(c1ccc(NC(=S)N2CCN(c3ccccc3F)CC2)cc1)N1CCOCC1	-60%	-9%	23µM*	4%	-1%	-21%
Cc1cc(NC(=O)c2cccc(Cl)c2)n[nH]1	/	2.5µM*	?	19µM*	2.8µM*	?
C/C(=N\Nc1ccc(Cl)c(C(=O)O)c1)c1ccc2c(c1)OCO2	16µM*	1.6µM*	?	15µM*	2.2µM*	?
SMILES	SMN2 splice up	Rab9 prom act	ELG1 repair inh	FLuc modulator	NPC1 promoter act	ELG1 genotoxic
CC(C)(C)NC(=O)c1ccccc1-c1nc2ccccc2s1	/	-5%	-5%	-4%	-3%	-3%
Cc1ccnc(N2CCC(C(=O)Nc3ccc(Oc4ccccc4)cc3)CC2)n1	-3%	-1%	-1%	3%	-3%	0%
O=C(CC(SCCO)c1ccc2c(c1)OCO2)c1cccs1 (stereo unspecified)	24%	4µM*	?	13µM*	?	?
CC(=O)c1ccc(Nc2ncnc3c2oc2ccccc23)cc1	1.6µM*	?	?	?	1.4µM*	2.1µM*
CCOC(=O)C1(Cc2cccc(OC)c2)CCCN(C(=O)c2cc(CC(C)C)[nH]n2)C1 (stereo unspecified)	/	3.5µM*	?	21µM*	?	?
C=CCOc1ccc(C(=O)/C=C2/C(=O)Nc3ccccc32)cc1	/	-2%	-4%	1.5µM*	-4%	16%
COc1ccc(-c2ccnc(-c3ccncc3)n2)cc1	/	-26%	8%	?	-33%	8%
COc1ccc(NC(=O)Cc2ccc(-c3ccccc3)cc2)cn1	-21%	-15%	?	1%	-35%	-8%
Cn1cccc1C(=O)OCC(=O)NCCCc1ccccc1	/	/	?	/	/	1%
Cc1ccc(N2C(=O)CC(N3CCN(C)CC3)C2=O)cc1 (stereo unspecified)	-9%	-6%	-2%	-1%	-2%	0%
CCOC(=O)c1ccc(NC(=O)CN2C(=O)CSCC2=O)cc1	-5%	6%	21%	15µM*	1%	6%
CCc1ccccc1NC(=O)CSC1=C(C#N)C(c2ccc3c(c2)OCO3)C2=C(CCCC2=O)N1 (stereo unspecified)	22%	4%	?	1%	0%	-10%
COc1ccc2c(=O)c3c(=O)n(Cc4ccco4)c(-c4cc(OC)c(OC)c(OC)c4)nc3oc2c1	5%	-13%	13µM*	-5%	-2%	-4%
Cc1ccc(N2CCN(S(=O)(=O)c3ccc4c(c3)NC(=O)C(C)C(=O)N4)CC2C)cc1 (stereo unspecified)	/	-2%	?	3%	-2%	-5%
Clc1ccc(-c2nc3n(n2)Cc2ccccc2-3)cc1	0.5µM*	1.6µM*	?	0.54µM*	3.2µM*	?
CCCCC(=O)Nc1cccc(NC(=O)c2ccc3c(c2)OCO3)c1	?	2%	?	19µM*	3%	0%
COc1ncc2nc(-c3ccc(Cl)cc3)c(=O)n(C[C@H]3CCCO3)c2n1	12%	/	/	/	/	/
Cc1ccc(C(=O)Nc2ccc(C(=O)N/N=C/c3cccnc3)cc2)cc1	/	13%	?	-14%	8%	5%

From PubChem BioAssay
